Several values for one entry are separate records, joined by “and”; a condition that tells them apart may be missing. Equal values may be shown once. Among all 5,500 compounds or so, about 2,000 (36%) were called active. About 18% were inconclusive and are not listed. Rule as the data show it: active = normalized growth mostly below about 0.91 (no sharp cut-off); inconclusive = no clear call, values can overlap the other calls; inactive = mostly above about 0.92. The list shows a part of the results.
Assay: chemical genetic growth profiling, strain panel (AID 1159580);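 also: tested at 20 µM; growth read once vehicle control cultures reached saturation at 30 °C; 1 = growth at the plate median or of vehicle wells; lower values mean less growth of the strain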
Details: S. cerevisiae deletion strains, growth OD

Measured: normalized growth

C#C[C@]1(O)CCC2C3CCC4=CC(=O)CC[C@@H]4C3CC[C@@]21CC (some centres undefined)
inactive: locus YAL021C, strain ccr4, stronger effect = lower value 0.986 | locus YAL026C, strain drs2, stronger effect = lower value 0.972 | locus YAL030W, strain snc1, stronger effect = lower value 1 | locus YBL061C, strain skt5, stronger effect = lower value 0.987 | locus YBR009C, strain hhf1, stronger effect = lower value 0.985 | locus YBR021W, strain FUR4, stronger effect = lower value 1 | locus YBR023C, strain chs3, stronger effect = lower value 0.983 | locus YBR171W, strain sec66, stronger effect = lower value 0.992 | locus YBR229C, strain ROT2, stronger effect = lower value 0.984 | locus YBR231C, strain swc5, stronger effect = lower value 1.01 | locus YBR279W, strain paf1, stronger effect = lower value 0.998 | locus YCL011C, strain gbp2, stronger effect = lower value 1 | locus YCL016C, strain dcc1, stronger effect = lower value 0.988 | locus YCL029C, strain bik1, stronger effect = lower value 0.981 | locus YCL061C, strain MRC1, stronger effect = lower value 0.991 | locus YCL069W, strain vba3, stronger effect = lower value 0.995 | locus YCR088W, strain abp1, stronger effect = lower value 0.999 | locus YDL005C, strain med2, stronger effect = lower value 0.987 | locus YDL035C, strain GPR1, stronger effect = lower value 0.979 | locus YDL040C, strain nat1, stronger effect = lower value 0.99 | locus YDL074C, strain BRE1, stronger effect = lower value 1.04 | locus YDL101C, strain DUN1, stronger effect = lower value 0.987 | locus YDL134C, strain PPH21, stronger effect = lower value 0.974 | locus YDL185W, strain tfp1, stronger effect = lower value 0.982 | locus YDL192W, strain arf1, stronger effect = lower value 0.986 | locus YDR001C, strain nth1, stronger effect = lower value 1 | locus YDR069C, strain doa4, stronger effect = lower value 0.979 | locus YDR101C, strain arx1, stronger effect = lower value 0.988 | locus YDR150W, strain NUM1, stronger effect = lower value 1.01 | locus YDR159W, strain sac3, stronger effect = lower value 0.978 | locus YDR162C, strain NBP2, stronger effect = lower value 0.997 | locus YDR195W, strain ref2 1.05 | locus YDR297W, strain sur2, stronger effect = lower value 0.993 | locus YDR318W, strain mcm21, stronger effect = lower value 0.976 | locus YDR334W, strain swr1, stronger effect = lower value 1.01 | locus YDR335W, strain msn5, stronger effect = lower value 1 | locus YDR388W, stronger effect = lower value 0.992 | locus YDR392W, strain spt3, stronger effect = lower value 0.828 | locus YDR502C, strain sam2, stronger effect = lower value 0.984 | locus YEL003W, strain gim4, stronger effect = lower value 0.967 | locus YEL037C, strain rad23, stronger effect = lower value 0.983 | locus YEL061C, strain CIN8 (second series), stronger effect = lower value 1 | locus YEL061C, strain CIN8, stronger effect = lower value 1.01 | locus YER015W, strain faa2, stronger effect = lower value 1.01 | locus YER016W, strain bim1, stronger effect = lower value 0.993 | locus YER110C, stronger effect = lower value 0.999 | locus YER111C, strain swi4, stronger effect = lower value 0.997 | locus YER155C, strain BEM2 (second series), stronger effect = lower value 0.997 | locus YER155C, strain BEM2, stronger effect = lower value 0.99 | locus YER167W, strain BCK2, stronger effect = lower value 0.991 | locus YFR010W, strain ubp6, stronger effect = lower value 0.991 | locus YGL078C, strain dbp3, stronger effect = lower value 0.989 | locus YGL086W, strain mad1, stronger effect = lower value 1 | locus YGL167C, strain pmr1, stronger effect = lower value 0.995 | locus YGL173C, strain kem1, stronger effect = lower value 0.979 | locus YGL227W, strain vid30, stronger effect = lower value 1.01 | locus YGL240W, strain doc1, stronger effect = lower value 0.991 | locus YGL248W, strain PDE1, stronger effect = lower value 0.993 | locus YGL253W, strain hxk2, stronger effect = lower value 0.995 | locus YGR135W, strain pre9, stronger effect = lower value 0.975 | locus YGR229C, strain SMI1, stronger effect = lower value 1.01 | locus YGR252W, strain gcn5, stronger effect = lower value 1.06 | locus YHR013C, strain ard1, stronger effect = lower value 1.01 | locus YHR027C, strain rpn1, stronger effect = lower value 1.01 | locus YHR030C, strain SLT2, stronger effect = lower value 0.995 and 0.955 | locus YHR079C, strain IRE1 (second series), stronger effect = lower value 0.979 | locus YHR079C, strain IRE1, stronger effect = lower value 0.955 | locus YHR094C, strain hxt1, stronger effect = lower value 1 | locus YHR129C, strain ARP1, stronger effect = lower value 0.996 | locus YHR142W, strain chs7, stronger effect = lower value 0.997 | locus YHR200W, strain rpn10, stronger effect = lower value 0.984 | locus YIL066C, strain RNR3, stronger effect = lower value 0.995 | locus YIL073C, strain SPO22, stronger effect = lower value 0.944 | locus YIL125W, strain kgd1, stronger effect = lower value 0.998 | locus YIR030C, strain dcg1, stronger effect = lower value 0.982 | locus YJL092W, strain hpr5, stronger effect = lower value 0.998 | locus YJL095W, strain BCK1 (second series), stronger effect = lower value 1.01 | locus YJL095W, strain BCK1, stronger effect = lower value 0.988 and 0.951 | locus YJL115W, strain asf1, stronger effect = lower value 1 | locus YJL129C, strain trk1, stronger effect = lower value 0.986 | locus YJL134W, strain LCB3, stronger effect = lower value 0.995 | locus YJL154C, strain vps35, stronger effect = lower value 0.993 | locus YJL164C, strain tpk1, stronger effect = lower value 0.988 | locus YJL166W, strain qcr8, stronger effect = lower value 0.991 | locus YJL168C, strain set2, stronger effect = lower value 0.99 | locus YJL187C, strain SWE1 (second series), stronger effect = lower value 0.988 | locus YJL187C, strain SWE1, stronger effect = lower value 0.997 | locus YJR043C, strain POL32, stronger effect = lower value 1.01
active: locus YDR137W, strain rgp1, stronger effect = lower value 0.82

— PubChem BioAssay AID1159580 (chemical genetic matrix, 2015)
